Experimental data from PubChem BioAssay AID1159580 (chemical genetic matrix, 2015).
In all, about 5,500 compounds went through this assay and about 2,000 (36%) were called active. Roughly 18% stayed inconclusive and do not appear here. No stated cut-off is given here; in the data, active means normalized growth mostly below about 0.91 (no sharp cut-off); inconclusive means no clear call, values can overlap the other calls; inactive means mostly above about 0.92. The list shows a part of the results.

Assay: chemical genetic growth profiling, strain panel (AID 1159580);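 further: tested at 20 µM; growth read once vehicle control cultures reached saturation at 30 °C; 1 = growth at the plate median or of vehicle wells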
Settings: growth OD

Measured: normalized growth

CC(=O)OCC1=C(C(=O)O)N2C(=O)[C@@H](NC(=O)CSc3ccncc3)[C@H]2SC1
inactive: S. cerevisiae deletion strains, locus YJR043C, strain POL32, stronger effect = lower value 0.959 | S. cerevisiae deletion strains, locus YJR066W, strain TOR1, stronger effect = lower value 0.987 | S. cerevisiae deletion strains, locus YKL009W, strain mrt4, stronger effect = lower value 1 | S. cerevisiae deletion strains, locus YKL068W, stronger effect = lower value 0.982 | S. cerevisiae deletion strains, locus YKL085W, strain MDH1 (second series), stronger effect = lower value 0.975 | S. cerevisiae deletion strains, locus YKL085W, strain MDH1, stronger effect = lower value 0.975 | S. cerevisiae deletion strains, locus YKL160W, strain elf1, stronger effect = lower value 1.03 | S. cerevisiae deletion strains, locus YKR001C, strain vps1, stronger effect = lower value 0.994 | S. cerevisiae deletion strains, locus YKR026C, strain gcn3, stronger effect = lower value 1.03 | S. cerevisiae deletion strains, locus YKR091W, strain srl3, stronger effect = lower value 1.02 | S. cerevisiae deletion strains, locus YLL001W, strain dnm1, stronger effect = lower value 1.02 | S. cerevisiae deletion strains, locus YLL026W, stronger effect = lower value 1.01 | S. cerevisiae deletion strains, locus YLL041C, strain sdh2, stronger effect = lower value 1.02 | S. cerevisiae deletion strains, locus YLR027C, strain aat2, stronger effect = lower value 1.02 | S. cerevisiae deletion strains, locus YLR039C, strain RIC1, stronger effect = lower value 0.981 | S. cerevisiae deletion strains, locus YLR058C, strain SHM2, stronger effect = lower value 0.985 | S. cerevisiae deletion strains, locus YLR102C, strain apc9, stronger effect = lower value 0.988 | S. cerevisiae deletion strains, locus YLR113W, strain HOG1, stronger effect = lower value 0.974 | S. cerevisiae deletion strains, locus YLR221C, strain rsa3, stronger effect = lower value 1.03 | S. cerevisiae deletion strains, locus YLR258W, strain gsy2, stronger effect = lower value 1.01 | S. cerevisiae deletion strains, locus YLR262C, strain YPT6 (second series), stronger effect = lower value 1.07 | S. cerevisiae deletion strains, locus YLR262C, strain YPT6, stronger effect = lower value 0.926 | S. cerevisiae deletion strains, locus YLR268W, strain sec22, stronger effect = lower value 0.957 | S. cerevisiae deletion strains, locus YLR320W, strain mms22, stronger effect = lower value 1 | S. cerevisiae deletion strains, locus YLR330W, strain CHS5, stronger effect = lower value 0.98 | S. cerevisiae deletion strains, locus YLR342W, strain FKS1 (second series), stronger effect = lower value 0.986 | S. cerevisiae deletion strains, locus YLR342W, strain FKS1, stronger effect = lower value 1.03 | S. cerevisiae deletion strains, locus YLR357W, strain rsc2, stronger effect = lower value 1.05 | S. cerevisiae deletion strains, locus YLR370C, strain arc18, stronger effect = lower value 1.01 | S. cerevisiae deletion strains, locus YLR371W, strain rom2, stronger effect = lower value 0.994 | S. cerevisiae deletion strains, locus YLR384C, strain iki3, stronger effect = lower value 1.04 | S. cerevisiae deletion strains, locus YLR418C, strain cdc73, stronger effect = lower value 1.05 | S. cerevisiae deletion strains, locus YML016C, strain PPZ1, stronger effect = lower value 0.987 | S. cerevisiae deletion strains, locus YML032C, strain rad52, stronger effect = lower value 0.992 | S. cerevisiae deletion strains, locus YML120C, strain ndi1, stronger effect = lower value 1.03 | S. cerevisiae deletion strains, locus YML124C, strain tub3, stronger effect = lower value 0.994 | S. cerevisiae deletion strains, locus YMR058W, strain fet3, stronger effect = lower value 1.01 | S. cerevisiae deletion strains, locus YMR078C, strain ctf18, stronger effect = lower value 0.987 | S. cerevisiae deletion strains, locus YMR125W, strain sto1, stronger effect = lower value 1.02 | S. cerevisiae deletion strains, locus YMR129W, stronger effect = lower value 1.02 | S. cerevisiae deletion strains, locus YMR205C, strain PFK2, stronger effect = lower value 1.02 | S. cerevisiae deletion strains, locus YMR223W, strain ubp8, stronger effect = lower value 1.01 | S. cerevisiae deletion strains, locus YMR231W, strain pep5, stronger effect = lower value 1.01 | S. cerevisiae deletion strains, locus YMR263W, strain SAP30, stronger effect = lower value 1 | S. cerevisiae deletion strains, locus YMR307W, strain GAS1, stronger effect = lower value 0.972 | S. cerevisiae deletion strains, locus YNL067W, strain RPL9B, stronger effect = lower value 1.01 | S. cerevisiae deletion strains, locus YNL071W, strain lat1, stronger effect = lower value 1.01 | S. cerevisiae deletion strains, locus YNL183C, strain NPR1, stronger effect = lower value 0.924 | S. cerevisiae deletion strains, locus YNL209W, strain ssb2, stronger effect = lower value 1.02 | S. cerevisiae deletion strains, locus YNL233W, strain BNI4, stronger effect = lower value 1.02 | S. cerevisiae deletion strains, locus YNL248C, strain rpa49, stronger effect = lower value 1.02 | S. cerevisiae deletion strains, locus YNL250W, strain rad50, stronger effect = lower value 0.99 | S. cerevisiae deletion strains, locus YNL271C, strain bni1, stronger effect = lower value 1 | S. cerevisiae deletion strains, locus YNL298W, strain CLA4, stronger effect = lower value 0.992 | S. cerevisiae deletion strains, locus YNL307C, strain MCK1, stronger effect = lower value 0.993 | S. cerevisiae deletion strains, locus YNL322C, strain KRE1 (second series), stronger effect = lower value 1.03 | S. cerevisiae deletion strains, locus YNL322C, strain KRE1, stronger effect = lower value 0.997 | S. cerevisiae deletion strains, locus YNR049C, strain mso1, stronger effect = lower value 1.02 | S. cerevisiae deletion strains, locus YNR052C, strain pop2, stronger effect = lower value 0.991 | S. cerevisiae deletion strains, locus YOL012C, strain htz1 0.881 | S. cerevisiae deletion strains, locus YOL147C, strain pex11, stronger effect = lower value 1 | S. cerevisiae deletion strains, locus YOR001W, strain rrp6, stronger effect = lower value 1.04 | S. cerevisiae deletion strains, locus YOR061W, strain CKA2, stronger effect = lower value 0.969 | S. cerevisiae deletion strains, locus YOR069W, strain VPS5, stronger effect = lower value 0.985 | S. cerevisiae deletion strains, locus YOR070C, strain gyp1, stronger effect = lower value 1.01 | S. cerevisiae deletion strains, locus YOR080W, strain dia2, stronger effect = lower value 1.05 | S. cerevisiae deletion strains, locus YOR083W, strain WHI5, stronger effect = lower value 1.05 | S. cerevisiae deletion strains, locus YOR106W, strain vam3, stronger effect = lower value 1.05 | S. cerevisiae deletion strains, locus YOR136W, strain idh2, stronger effect = lower value 0.983 | S. cerevisiae deletion strains, locus YOR144C, strain elg1, stronger effect = lower value 0.985 | S. cerevisiae deletion strains, locus YOR184W, strain ser1, stronger effect = lower value 0.995 | S. cerevisiae deletion strains, locus YOR231W, strain MKK1, stronger effect = lower value 0.985 | S. cerevisiae deletion strains, locus YOR265W, strain rbl2, stronger effect = lower value 1.02 | S. cerevisiae deletion strains, locus YOR270C, strain vph1, stronger effect = lower value 1.07 | S. cerevisiae deletion strains, locus YOR290C, strain snf2, stronger effect = lower value 0.998 | S. cerevisiae deletion strains, locus YOR316C, strain cot1, stronger effect = lower value 0.981 | S. cerevisiae deletion strains, locus YPL051W, strain arl3, stronger effect = lower value 1.04 | S. cerevisiae deletion strains, locus YPL078C, strain atp4, stronger effect = lower value 1.05 | S. cerevisiae deletion strains, locus YPL106C, strain sse1, stronger effect = lower value 1.02 | S. cerevisiae deletion strains, locus YPL240C, strain hsp82, stronger effect = lower value 1.02 | S. cerevisiae deletion strains, locus YPL241C, strain CIN2, stronger effect = lower value 0.988 | S. cerevisiae deletion strains, locus YPL256C, strain CLN2, stronger effect = lower value 1.01 | S. cerevisiae deletion strains, locus YPR119W, strain clb2, stronger effect = lower value 0.982 | S. cerevisiae deletion strains, locus YPR141C, strain kar3, stronger effect = lower value 0.991 | S. cerevisiae deletion strains, locus YPR163C, strain tif3, stronger effect = lower value 0.991 | S. cerevisiae deletion strains, locus YPR167C, strain met16, stronger effect = lower value 1 | S. cerevisiae deletion strains, strain wtn01, stronger effect = lower value 0.995 | S. cerevisiae strains, strain wild type, stronger effect = lower value 0.982
